{
  "source": "paper PMC7862700",
  "about": "“An all-to-all approach to the identification of sequence-specific readers for epigenetic DNA modifications on cytosine”",
  "assay_in_all_cases": "DAPPL (digital affinity profiling via proximity ligation, sequencing); 10 mM Tris-HCl pH 7.5, 50 mM NaCl, 1 mM DTT, 4% glycerol, room temperature, 30 min; GST-TFs on glutathione beads, 16-mer random dsDNA library, 0.1% formaldehyde crosslink after washing; high values mean tight binding",
  "conditions_in_all_cases": "protein: recombinant; tags: N-terminal GST; dsDNA, one strand shown",
  "key": {"[1]": {"biological_target": "T1, FLI1 (Homo sapiens, UniProt Q01543 1-452)", "T1 sequence": "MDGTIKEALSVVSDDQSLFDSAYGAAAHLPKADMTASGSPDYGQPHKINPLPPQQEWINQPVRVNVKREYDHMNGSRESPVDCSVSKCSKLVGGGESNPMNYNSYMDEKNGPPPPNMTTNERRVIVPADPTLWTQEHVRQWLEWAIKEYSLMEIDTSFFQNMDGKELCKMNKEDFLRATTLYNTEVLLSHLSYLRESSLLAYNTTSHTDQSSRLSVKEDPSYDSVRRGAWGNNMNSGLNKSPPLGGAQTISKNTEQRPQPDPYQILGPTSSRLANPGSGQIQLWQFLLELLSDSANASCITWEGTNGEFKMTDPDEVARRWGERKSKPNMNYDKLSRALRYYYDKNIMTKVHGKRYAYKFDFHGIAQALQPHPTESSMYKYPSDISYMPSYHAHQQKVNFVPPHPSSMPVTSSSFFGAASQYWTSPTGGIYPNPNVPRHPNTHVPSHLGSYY", "in_short": "(§1)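 In yeast, human transcription factors were expressed with a GST fusion, then pulled down on glutathione beads and given DNA barcodes. Pooled with a tag-only sample, they were exposed to 200 nmole of a 16-mer random double-stranded DNA library (Tris/NaCl/DTT/glycerol buffer, room temperature, 30 min), washed, crosslinked with 0.1% formaldehyde, proximity-ligated using BsaI/T4 ligase for 1 h at 37 °C, PCR-amplified and read on an Illumina NextSeq500. Each hexamer's frequency of reads for a factor, divided by the matching frequency for the tag-only sample, gives the binding signal.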"}, "[2]": {"biological_target": "T2, ELK1 (Homo sapiens, UniProt P19419 1-428)", "T2 sequence": "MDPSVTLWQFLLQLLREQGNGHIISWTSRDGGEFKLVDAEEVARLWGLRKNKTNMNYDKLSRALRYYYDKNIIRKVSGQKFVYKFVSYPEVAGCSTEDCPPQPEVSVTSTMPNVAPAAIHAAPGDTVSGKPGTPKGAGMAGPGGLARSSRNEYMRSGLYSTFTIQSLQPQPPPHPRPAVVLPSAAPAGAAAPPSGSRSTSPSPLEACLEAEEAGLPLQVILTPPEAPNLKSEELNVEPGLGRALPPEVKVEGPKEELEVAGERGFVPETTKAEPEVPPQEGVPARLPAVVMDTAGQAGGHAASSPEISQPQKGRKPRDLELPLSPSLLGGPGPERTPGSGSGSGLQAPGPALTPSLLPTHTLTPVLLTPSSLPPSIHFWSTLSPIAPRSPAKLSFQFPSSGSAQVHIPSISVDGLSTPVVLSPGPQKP", "in_short": "as §1"}, "[3]": {"biological_target": "T3, GABPA (Homo sapiens, UniProt Q06546 1-454)", "T3 sequence": "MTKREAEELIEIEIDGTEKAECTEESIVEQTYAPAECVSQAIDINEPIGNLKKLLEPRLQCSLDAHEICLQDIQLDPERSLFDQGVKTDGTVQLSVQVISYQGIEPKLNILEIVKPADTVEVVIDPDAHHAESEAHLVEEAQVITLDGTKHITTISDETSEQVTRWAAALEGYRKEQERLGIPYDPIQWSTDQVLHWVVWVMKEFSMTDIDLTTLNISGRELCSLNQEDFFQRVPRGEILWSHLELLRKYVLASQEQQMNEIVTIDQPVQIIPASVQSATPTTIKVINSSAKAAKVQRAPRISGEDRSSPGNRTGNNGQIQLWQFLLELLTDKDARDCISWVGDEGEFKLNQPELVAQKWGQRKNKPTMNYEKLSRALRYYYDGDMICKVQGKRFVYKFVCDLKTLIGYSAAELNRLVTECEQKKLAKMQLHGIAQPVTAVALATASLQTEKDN", "in_short": "as §1"}, "[4]": {"biological_target": "T4, ERG (Homo sapiens, UniProt P11308 1-479)", "T4 sequence": "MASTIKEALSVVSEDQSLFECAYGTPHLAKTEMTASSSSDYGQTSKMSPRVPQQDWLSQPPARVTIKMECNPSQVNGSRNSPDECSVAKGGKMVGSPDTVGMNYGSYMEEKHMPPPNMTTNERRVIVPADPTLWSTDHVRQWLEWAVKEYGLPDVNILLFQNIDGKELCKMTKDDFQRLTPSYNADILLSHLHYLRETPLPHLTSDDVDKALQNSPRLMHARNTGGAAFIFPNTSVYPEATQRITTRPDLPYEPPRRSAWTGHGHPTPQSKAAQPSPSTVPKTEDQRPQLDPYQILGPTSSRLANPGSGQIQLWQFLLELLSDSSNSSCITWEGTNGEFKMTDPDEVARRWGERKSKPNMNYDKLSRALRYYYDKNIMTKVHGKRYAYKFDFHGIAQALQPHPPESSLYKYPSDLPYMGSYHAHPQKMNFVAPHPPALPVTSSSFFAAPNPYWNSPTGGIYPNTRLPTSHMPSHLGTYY", "in_short": "as §1"}, "[5]": {"biological_target": "ELF1 (Homo sapiens, UniProt P32519 1-619)", "sequence (P32519 whole entry)": "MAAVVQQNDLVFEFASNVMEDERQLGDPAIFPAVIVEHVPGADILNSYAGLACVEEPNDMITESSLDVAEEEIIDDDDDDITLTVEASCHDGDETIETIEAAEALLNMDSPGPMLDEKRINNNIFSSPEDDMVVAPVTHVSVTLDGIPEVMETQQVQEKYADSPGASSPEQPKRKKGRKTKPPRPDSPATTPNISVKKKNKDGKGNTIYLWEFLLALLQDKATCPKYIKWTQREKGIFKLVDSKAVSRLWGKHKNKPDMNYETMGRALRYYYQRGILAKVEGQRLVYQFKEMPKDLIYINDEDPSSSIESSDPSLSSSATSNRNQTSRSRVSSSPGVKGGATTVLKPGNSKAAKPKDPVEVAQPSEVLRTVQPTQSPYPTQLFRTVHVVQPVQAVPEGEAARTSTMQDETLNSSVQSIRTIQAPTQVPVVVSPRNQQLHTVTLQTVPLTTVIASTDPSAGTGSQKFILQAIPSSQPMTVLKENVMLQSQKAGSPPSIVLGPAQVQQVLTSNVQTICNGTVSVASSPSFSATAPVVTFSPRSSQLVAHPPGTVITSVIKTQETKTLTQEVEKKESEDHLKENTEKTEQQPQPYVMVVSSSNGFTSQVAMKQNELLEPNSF", "in_short": "as §1"}, "[6]": {"biological_target": "T5, EHF (Homo sapiens, UniProt Q9NZC4 1-300)", "T5 sequence": "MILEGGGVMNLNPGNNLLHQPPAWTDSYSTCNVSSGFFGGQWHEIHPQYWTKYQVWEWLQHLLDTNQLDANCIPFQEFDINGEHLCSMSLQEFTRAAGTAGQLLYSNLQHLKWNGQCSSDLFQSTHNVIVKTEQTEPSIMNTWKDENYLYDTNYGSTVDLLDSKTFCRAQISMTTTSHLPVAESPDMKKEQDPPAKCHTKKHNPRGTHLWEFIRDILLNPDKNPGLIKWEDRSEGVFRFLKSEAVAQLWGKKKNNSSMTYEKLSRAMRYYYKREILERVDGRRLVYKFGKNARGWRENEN", "in_short": "as §1"}, "[7]": {"biological_target": "SPI1 (Homo sapiens, UniProt P17947 1-270)", "in_short": "as §1"}, "[8]": {"biological_target": "SPIB (Homo sapiens, UniProt Q01892 1-262)", "sequence (Q01892 whole entry)": "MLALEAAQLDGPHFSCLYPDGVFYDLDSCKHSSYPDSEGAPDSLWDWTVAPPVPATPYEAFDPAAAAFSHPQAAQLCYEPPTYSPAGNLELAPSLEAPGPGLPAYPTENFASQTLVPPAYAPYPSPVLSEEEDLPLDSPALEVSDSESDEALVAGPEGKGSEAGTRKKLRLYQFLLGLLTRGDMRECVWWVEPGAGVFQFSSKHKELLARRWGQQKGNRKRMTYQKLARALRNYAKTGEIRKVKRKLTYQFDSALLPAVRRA", "in_short": "as §1"}, "[9]": {"biological_target": "T6, ELK3 (Homo sapiens, UniProt P41970 1-407)", "T6 sequence": "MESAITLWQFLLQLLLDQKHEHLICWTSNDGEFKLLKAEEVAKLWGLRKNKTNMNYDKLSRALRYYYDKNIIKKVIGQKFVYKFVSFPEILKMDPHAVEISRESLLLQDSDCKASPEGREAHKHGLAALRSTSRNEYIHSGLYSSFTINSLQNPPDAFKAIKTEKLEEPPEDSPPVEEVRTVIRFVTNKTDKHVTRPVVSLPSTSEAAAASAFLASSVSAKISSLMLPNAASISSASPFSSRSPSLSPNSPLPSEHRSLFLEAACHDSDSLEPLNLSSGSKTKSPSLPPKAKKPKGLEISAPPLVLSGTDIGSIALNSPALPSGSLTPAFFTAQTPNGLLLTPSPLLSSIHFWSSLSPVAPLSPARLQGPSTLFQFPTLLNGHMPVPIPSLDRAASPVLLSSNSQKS", "in_short": "as §1"}},
  "data": [
    {"sequence": "AATCTC", "values": [
      {"measurement": "binding signal", "setting": "[1]", "result": "1.26 fold enrichment (6-mer frequency, TF over GST control)"},
      {"measurement": "binding signal", "setting": "[2]", "result": "1.21 fold enrichment (6-mer frequency, TF over GST control)"},
      {"measurement": "binding signal", "setting": "[3]", "result": "1.28 fold enrichment (6-mer frequency, TF over GST control)"},
      {"measurement": "binding signal", "setting": "[4]", "result": "1.19 fold enrichment (6-mer frequency, TF over GST control)"},
      {"measurement": "binding signal", "setting": "[5]", "result": "1.16 fold enrichment (6-mer frequency, TF over GST control)"},
      {"measurement": "binding signal", "setting": "[6]", "result": "1.27 fold enrichment (6-mer frequency, TF over GST control)"},
      {"measurement": "binding signal", "setting": "[7]", "result": "1.16 fold enrichment (6-mer frequency, TF over GST control)"},
      {"measurement": "binding signal", "setting": "[8]", "result": "1.2 fold enrichment (6-mer frequency, TF over GST control)"},
      {"measurement": "binding signal", "setting": "[9]", "result": "1.15 fold enrichment (6-mer frequency, TF over GST control)"}
    ]}
  ]
}
